The text below walks through data of PubChem BioAssay AID651916 (Vanderbilt Specialized Chemistry Center, 2012).

This assay addresses Histone deacetylase 3 (Homo sapiens) (UniProt O15379). Briefly: HDAC3 deacetylase inhibition, profiling panel, selectivity assay for E-cadherin restoration project, biochemical, human (AID 651916).

The source made the active and inactive calls. No rule for the calls is given here.

Sequence of Histone deacetylase 3 (Homo sapiens) (O15379 whole entry, looked up): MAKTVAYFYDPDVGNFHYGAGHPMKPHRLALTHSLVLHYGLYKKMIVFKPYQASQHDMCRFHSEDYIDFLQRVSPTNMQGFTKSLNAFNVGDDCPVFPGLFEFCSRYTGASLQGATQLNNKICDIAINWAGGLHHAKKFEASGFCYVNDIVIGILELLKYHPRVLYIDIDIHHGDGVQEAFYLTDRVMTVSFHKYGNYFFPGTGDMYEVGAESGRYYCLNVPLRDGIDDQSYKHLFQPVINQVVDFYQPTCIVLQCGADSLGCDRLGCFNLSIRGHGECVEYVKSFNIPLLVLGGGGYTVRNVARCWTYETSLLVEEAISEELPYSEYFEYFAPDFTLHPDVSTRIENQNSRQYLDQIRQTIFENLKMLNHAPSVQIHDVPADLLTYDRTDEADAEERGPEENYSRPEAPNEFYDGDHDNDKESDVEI

Regarding `O=C(NCCCNC(=O)c1ccc[nH]c1=O)c1cc(-c2ccccc2)on1`, the molecule was classed as inactive.
